hgDAF12 agonist = agonists of H. glycines DAF-12 nuclear receptor; activation, % at 6.8 µM; HEK293 GAL4-hgDAF12 UAS-luciferase reporter, agonist luminescence; normalized to butyrate control; 1.8% of 370,000 active; AID 687014;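 active = activation above a cutoff set at the mean of all screened compounds plus 3 SD, cut at about 10% in these data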
ssDAF12 agonist = S. stercoralis DAF-12 activation, primary screen; HEK293 ssDAF-12/GRIP1 lit1-tk-luc reporter, luminescence; % of 3 µM dafachronic acid response; activation, % at 6.8 µM; 1% of 370,000 active; AID 652126;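 active = activation above the mean over all tested compounds plus 3 SD, cut at about 0.9% in these data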
hcDAF-12 act = H. contortus DAF-12 activation, primary screen. HEK293 hcDAF-12 lit1-tk-luc reporter, luminescence; 0% DMSO, 100% Δ7-dafachronic acid. activation, % at 6.8 µM. 1.4% of 370,000 active;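 active = activation above the mean of all tested compounds plus 3 SD, cut at about 5.5% in these data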
DAX1 inh-1 = NR0B1 (DAX1) inhibition | P51843 | 0.99% of 340,000 active | HEK293 Gal4-DAX1 luciferase reporter, luminescence | inhibition, % at 6.75 µM;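 active = inhibition above the mean over all tested compounds plus 3 SD, cut at about 4.2% in these data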;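 note: inhibition shows as a rise in luminescence from relieved DAX1 repression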
Target sequence (P51843 207-470 limits assumed): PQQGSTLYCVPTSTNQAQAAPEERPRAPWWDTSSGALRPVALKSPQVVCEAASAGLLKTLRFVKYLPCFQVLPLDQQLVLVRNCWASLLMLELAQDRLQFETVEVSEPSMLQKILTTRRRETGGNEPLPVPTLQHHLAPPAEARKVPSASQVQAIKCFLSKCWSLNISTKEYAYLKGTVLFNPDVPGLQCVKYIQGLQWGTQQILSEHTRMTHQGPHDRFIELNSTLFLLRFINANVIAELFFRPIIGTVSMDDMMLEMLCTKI
DAX1 inh-2 = DAX1 (NR0B1) inhibition, primary screen; HEK293T StAR-luciferase reporter, SF-1/DAX-1 repression relief; 1.1% of 370,000 active; inhibition, % at 6.8 µM;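 active = inhibition above the mean over all tested compounds plus 3 SD, cut at about 3.6% in these data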;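 note: higher inhibition means more luminescence from relief of DAX-1 repression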
DAX1 conf = confirmation of human DAX1 (NR0B1) inhibitors. HEK293T StAR-promoter luciferase reporter, SF-1/DAX-1 repression. AID 652134. inhibition, % at 6.8 µM. 87% of 2,400 active. shares compounds with DAX1 inh-2;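 active = inhibition above the average of every tested compound plus 3 SD, cut at about 3.8% in these data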;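 note: active compounds raise luminescence by relieving repression of the StAR reporter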
Target sequence (P51843 whole entry, looked up): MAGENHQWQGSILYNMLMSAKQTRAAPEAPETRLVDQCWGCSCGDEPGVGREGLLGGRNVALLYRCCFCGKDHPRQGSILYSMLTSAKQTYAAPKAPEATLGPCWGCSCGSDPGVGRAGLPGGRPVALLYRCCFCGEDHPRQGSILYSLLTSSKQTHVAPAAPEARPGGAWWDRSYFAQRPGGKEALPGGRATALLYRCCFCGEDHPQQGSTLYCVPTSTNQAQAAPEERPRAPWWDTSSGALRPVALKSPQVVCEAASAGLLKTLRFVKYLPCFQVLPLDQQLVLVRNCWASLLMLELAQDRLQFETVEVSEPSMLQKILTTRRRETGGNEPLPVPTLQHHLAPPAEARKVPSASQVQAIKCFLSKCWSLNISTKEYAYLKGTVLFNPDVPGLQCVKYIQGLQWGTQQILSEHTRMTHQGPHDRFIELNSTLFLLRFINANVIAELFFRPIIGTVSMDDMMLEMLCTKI
SF1 mutant ctr = nonselective inhibitor or artifact in SF-1 mutant DAX1 counter-screen. AID 652136. shares compounds with DAX1 inh-2. HEK293 StAR-luciferase, SF-1 AF2 mutant, luminescence. inhibition, % at 6.8 µM. 78% of 2,400 active;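 active = inhibition above the mean of all tested compounds plus 3 SD, cut at about 3% in these data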
LXRb hcDAF ctr = counter-screen for hcDAF-12 agonists: agonists of human LXR-beta; shares compounds with hcDAF-12 act; HEK293 Gal4-LXR tk-luc reporter, luminescence, 24 h; normalized: DMSO 0%, positive control 100%; activation, % at 6.8 µM; 3,400 tested, under 10 active; AID 743027;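 active = mean percent activation of the reporter above a cutoff set as the average over tested compounds plus their standard deviation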
hcDAF12 ag = confirmation of H. contortus DAF-12 agonists; activation, % at 6.8 µM; 61% of 3,400 active; shares compounds with hcDAF-12 act; HEK293 hcDAF-12 lit1-tk-luc reporter, luminescence; % of Δ7-dafachronic acid response;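 active = mean activation across triplicate tests above the threshold derived from the earlier primary screen, cut at about 5.5% in these data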
hgDAF12 conf = confirmation of H. glycines DAF-12 agonists; shares compounds with hgDAF12 agonist; HEK293 GAL4-hgDAF12 luciferase reporter, agonist mode; percent of butyrate response; activation, % at 6.8 µM; 80% of 3,300 active; AID 743050;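 active = mean activation over triplicate wells above the hit cutoff derived from the earlier primary screen, cut at about 11% in these data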
LXR ag 2 = activates human LXR-beta, counter-screen for DAF-12 agonists; AID 743051; 3,300 tested, under 10 active; shares compounds with hgDAF12 agonist; activation, % at 6.8 µM; HEK293 Gal4-LXR luciferase reporter, 24 h;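 active = mean activation of the triplicate above a set limit carried over from the primary screen, none filed active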
Large screens that a line does not name were inactive (follow-up assays come after a bar, where shown). Compounds with a hit are over-represented: about 4.1% of the library has one in this group of screens.

O=C(NCCc1ccccn1)c1ccc(OC(F)F)cc1	hgDAF12 agonist 16, DAX1 inh-2 5.4 | DAX1 conf 9.3 | SF1 mutant ctr 3.8 | hgDAF12 conf 15 | LXR ag 2 inactive
CSc1ccc(/C=C/C(=O)Nc2ccccc2)cc1	hgDAF12 agonist 14, hcDAF-12 act 11, DAX1 inh-2 14 | DAX1 conf 6.8 | SF1 mutant ctr 4.3 | LXRb hcDAF ctr inactive | hcDAF12 ag 7.4 | hgDAF12 conf 16 | LXR ag 2 inactive
O=C(Nc1ccc2c(c1)OCO2)C(=O)c1c[nH]c2ccccc12	hgDAF12 agonist 13, hcDAF-12 act 9.3, DAX1 inh-2 18 | DAX1 conf 17 | SF1 mutant ctr 6.5 | hgDAF12 conf 19 | LXR ag 2 inactive
CCOC(=O)CN1C(=O)[C@]2(OCCC=C[C@H]2C)c2ccccc21	none (no result: DAX1 inh-1)
CN1CCCCC(NC(=O)c2ccc(F)c(F)c2)C1=O (stereo not drawn)	none (no result: DAX1 inh-1)
c1ccc2nc3c(nc2c1)[nH]c1ccccc13	hgDAF12 agonist 18.3, ssDAF12 agonist 1.7, hcDAF-12 act 7.0, DAX1 inh-2 4.6 | DAX1 conf 13.7 | SF1 mutant ctr 7.6 | LXRb hcDAF ctr inactive | hcDAF12 ag 10.7 | hgDAF12 conf 17.3 | LXR ag 2 inactive
Cc1cc(F)ccc1-c1cc(C(=O)Nc2ccccc2)[nH]n1	hgDAF12 agonist 21, ssDAF12 agonist 1.5, hcDAF-12 act 12, DAX1 inh-2 12 (no result: DAX1 inh-1) | DAX1 conf 15 | SF1 mutant ctr 5.8 | LXRb hcDAF ctr inactive | hcDAF12 ag 14 | hgDAF12 conf 20 | LXR ag 2 inactive
O=[N+]([O-])c1nn(-c2ccccc2)n(O)c1=NCc1ccc2c(c1)OCO2	none
CCNS(=O)(=O)c1ccc(OC)c(C)c1	none
Cc1ccc(C(=O)Nc2nc3ccccc3s2)s1	hgDAF12 agonist 21.4, hcDAF-12 act 11.9, DAX1 inh-2 4.8 | DAX1 conf 15.8 | SF1 mutant ctr 6.2 | LXRb hcDAF ctr inactive | hcDAF12 ag 11.1 | hgDAF12 conf 21.7 | LXR ag 2 inactive
O=[N+]([O-])c1ccc(Sc2nc3ccccc3[nH]2)c(Cl)c1	none (no result: DAX1 inh-1)
O=C(Nc1nnc([C@@H]2C[C@H](O)[C@@H](CO)O2)s1)c1cccc2ccccc12	hgDAF12 agonist 25, DAX1 inh-2 5.0 (no result: DAX1 inh-1) | DAX1 conf 8.7 | SF1 mutant ctr 5.6 | hgDAF12 conf 13 | LXR ag 2 inactive
COC(=O)c1cscc1NC(C)=O	none
COc1ccc2oc(C(=O)NC3CCCCC3)c(C)c2c1	hgDAF12 agonist 16, hcDAF-12 act 5.8, DAX1 inh-2 6.2 | DAX1 conf 7.0 | SF1 mutant ctr 5.9 | hgDAF12 conf 14 | LXR ag 2 inactive
O=C(Nc1nnc([C@@H]2C[C@H](O)[C@@H](CO)O2)s1)Nc1ccccc1F	hgDAF12 agonist 15, DAX1 inh-2 7.3 (no result: DAX1 inh-1) | DAX1 conf 7.2 | SF1 mutant ctr 3.4 | hgDAF12 conf 11 | LXR ag 2 inactive
C[C@H]1[C@@H](OC(=O)NCc2cccc(C(F)(F)F)c2)CC[C@@]23CCCN2C(=O)CCC[C@@H]13	none (no result: DAX1 inh-1, DAX1 inh-2)
O=C(CCCc1cccs1)Nc1ccc2c(c1)OCO2	hgDAF12 agonist 22, DAX1 inh-1 6.0, DAX1 inh-2 5.5 | DAX1 conf 9.7 | SF1 mutant ctr 6.7 | hgDAF12 conf 14 | LXR ag 2 inactive
O=C(NC(=S)Nc1ncccn1)c1ccc(Cl)cc1Cl	hgDAF12 agonist 16, DAX1 inh-1 5.1, DAX1 inh-2 6.7 | DAX1 conf 14 | SF1 mutant ctr 9.8 | hgDAF12 conf 14 | LXR ag 2 inactive
Cc1ccccc1N1CCN(C2=Nc3ccccc3Sc3ccccc32)CC1	none (no result: DAX1 inh-1)
c1ccc2sc(NN=C3CCCCCC3)nc2c1	hgDAF12 agonist 13.4, hcDAF-12 act 12.4, DAX1 inh-2 5.2 | DAX1 conf 5.4 | SF1 mutant ctr inactive | LXRb hcDAF ctr inactive | hcDAF12 ag 10.8 | hgDAF12 conf inactive | LXR ag 2 inactive
CCCCC1O[C@@H](C)[C@@H]2CN3CCc4c([nH]c5ccccc45)[C@@H]3C[C@@H]2N1C (stereo partly drawn)	none (no result: DAX1 inh-1)
COc1ccc2nc(NC(=O)c3ccccc3-c3ccccc3C(=O)O)sc2c1	none
COc1ccccc1NC(=O)Nc1ccc2c(c1)nnn2C	none
COc1cccc(-c2cccc3c4c([nH]c23)[C@@H]2C[C@H]3[C@@H](C(=O)N2CC4)[C@H](C)ON3C)c1	none (no result: DAX1 inh-1)
O=C(Nc1ccc(SC(F)F)cc1)C1=COCCO1	hgDAF12 agonist 15, DAX1 inh-2 4.9 | DAX1 conf 13 | SF1 mutant ctr 6.8 | hgDAF12 conf 14 | LXR ag 2 inactive
NC(=Nc1ccccc1)NC(=O)c1nc(Cl)c(N)nc1N	hgDAF12 agonist 17.2, DAX1 inh-2 5.4 | DAX1 conf 8.2 | SF1 mutant ctr 6.4 | hgDAF12 conf 14.2 | LXR ag 2 inactive
CCCC[C@H]1C2CC(OC(=O)Nc3cccc(Cl)c3)C(C2)[C@H]2CCCCN21 (stereo partly drawn)	none (no result: DAX1 inh-1)
COc1ccc(N=C2C(=Nc3ccc(OC)cc3)N(c3ccccc3)C(=S)N2C(=O)c2ccc(Cl)cc2)cc1	hgDAF12 agonist 15, DAX1 inh-2 4.5 | DAX1 conf 6.0 | SF1 mutant ctr 5.8 | hgDAF12 conf 18 | LXR ag 2 inactive
